Data published in PubChem BioAssay AID1159580 (chemical genetic matrix, 2015).
Among all 5,500 compounds or so, about 2,000 (36%) were called active. Not shown: some 18% with an inconclusive outcome. No stated cut-off is given here; in the data, active means normalized growth mostly below about 0.91 (no sharp cut-off); inconclusive means no clear call, values can overlap the other calls; inactive means mostly above about 0.92. This is one part of the list.

Test: chemical genetic growth profiling, strain panel (AID 1159580);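 further: tested at 20 µM; growth read once vehicle control cultures reached saturation at 30 °C; 1 = growth at the plate median or of vehicle wells; lower values mean less growth of the strain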
Conditions: S. cerevisiae deletion strains, growth OD

Measured: normalized growth

CC(=O)N[C@H](C(=O)O)C(C)(C)SN=O
inactive: locus YAL013W, strain DEP1, active compounds read low 1.01 | locus YAL040C, strain CLN3, active compounds read low 1.01 | locus YCL061C, strain MRC1 (second series), active compounds read low 1.01 | locus YDR363W, strain ESC2, active compounds read low 0.989 | locus YER002W, strain NOP16, active compounds read low 1.01 | locus YGR078C, strain PAC10, active compounds read low 1.02 | locus YGR229C, strain SMI1, active compounds read low 1 | locus YMR307W, strain GAS1, active compounds read low 0.987 | locus YNL128W, strain TEP1, active compounds read low 0.998 | locus YNL153C, strain GIM3, active compounds read low 1.02 | locus YNL175C, strain NOP13, active compounds read low 1.01 | locus YNL197C, strain WHI3, active compounds read low 1.01 | locus YNL224C, strain SQS1, active compounds read low 1.02 | locus YNL322C, strain KRE1, active compounds read low 1.01 | locus YOR083W, strain WHI5 (second series), active compounds read low 1.02 | locus YPL241C, strain CIN2, active compounds read low 1.01
